Active and inactive are the calls of the source.
Tests used:
[1] = tested on: Plasmodium falciparum Sir2 (PF13_0152, Sir2A); test: Plasmodium falciparum Sir2A binding compounds – biochemical, small-molecule microarray, 635 nm fluorescence, primary screen (AID 1098); settings: fluorescence 635 nm, higher = more signal;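 note: score merges spot fluorescence intensity with its signal-to-noise ratio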
[2] = probe aDKK1 binding to arrayed compounds – biochemical, biotinylated probe, 635/667 nm fluorescence, primary screen (AID 1099); settings: small-molecule microarray, higher = more signal;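 note: score merges 667nm spot fluorescence with signal to noise across triplicate slides; reference of the scale not given here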
[3] = probe aCHRDL2 binding to arrayed compounds – biochemical, biotinylated probe, 635/667 nm fluorescence, primary screen (AID 1100); settings: small-molecule microarray, higher = more signal
[4] = change in splice reporter luminescence, either direction, cell-based, HEK293, spliceosome inhibition project, primary screen (AID 1101); settings: HEK293 splicing luciferase reporter, 24 h, higher = more signal, called active from +8 up or from −8 down;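 note: HEK293 cells carrying a splicing-competent luciferase reporter gene; test concentration not given here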
[5] = target: Fibroblast growth factor 10 (Homo sapiens) (UniProt O15520); test: compounds binding fibroblast growth factor 10 – biochemical, small-molecule microarray, 635 nm fluorescence, primary screen (AID 1102); settings: FGF10 binding, fluorescence 635 nm, higher = more signal
[6] = tested on: glycogen synthase kinase-3 (GSK3A per assay name; protocol says GSK3B); test: compounds binding glycogen synthase kinase-3 – biochemical, small-molecule microarray, 635 nm fluorescence, GSK3A, primary screen (AID 1103); settings: fluorescence 635 nm, higher = more signal; note: the record names both GSK3A and GSK3B
[7] = target: Epidermal growth factor receptor (Homo sapiens) (UniProt P00533); test: compounds binding epidermal growth factor receptor – biochemical, small-molecule microarray, 635 nm fluorescence, primary screen (AID 1104); settings: EGFR binding, higher = more signal;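 note: score merges 667 nm emission intensity with spot signal to noise over triplicate slides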
[8] = target: Follistatin-related protein 3 (Homo sapiens) (UniProt O95633); test: compounds binding follistatin-related protein 3 – biochemical, small-molecule microarray, 635 nm fluorescence, primary screen (AID 1105); settings: FSTL3 binding, higher = more signal;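 note: score merges emission near 667 nm and signal to noise per printed spot across three slides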
[9] = target: Dickkopf-related protein 1 (Homo sapiens) (UniProt O94907); test: small molecules binding DKK1 protein – biochemical, small-molecule microarray, 635 nm fluorescence scan, primary screen (AID 1106); settings: higher = more signal;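 note: score merges emission near 667 nm with signal to noise over three replicate slides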
[10] = tested on: Inhibin beta A chain (activin A); test: small molecules binding activin A – biochemical, small-molecule microarray, 635 nm fluorescence scan, primary screen (AID 1107); settings: INHBA, higher = more signal;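 note: mouse activin A protein probed at 4.33 µg/mL on printed slides; score merges bound-protein fluorescence near 667 nm with spot signal-to-noise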

Sequence of Dickkopf-related protein 1 (Homo sapiens) (O94907 whole entry, looked up): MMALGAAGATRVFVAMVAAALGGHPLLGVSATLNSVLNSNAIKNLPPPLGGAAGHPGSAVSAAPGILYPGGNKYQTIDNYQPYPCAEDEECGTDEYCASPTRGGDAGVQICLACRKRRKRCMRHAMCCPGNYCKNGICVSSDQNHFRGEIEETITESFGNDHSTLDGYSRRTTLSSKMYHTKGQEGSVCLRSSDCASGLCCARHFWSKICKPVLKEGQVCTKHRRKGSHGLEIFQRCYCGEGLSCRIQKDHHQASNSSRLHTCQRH
Sequence of Epidermal growth factor receptor (Homo sapiens) (P00533 whole entry, looked up): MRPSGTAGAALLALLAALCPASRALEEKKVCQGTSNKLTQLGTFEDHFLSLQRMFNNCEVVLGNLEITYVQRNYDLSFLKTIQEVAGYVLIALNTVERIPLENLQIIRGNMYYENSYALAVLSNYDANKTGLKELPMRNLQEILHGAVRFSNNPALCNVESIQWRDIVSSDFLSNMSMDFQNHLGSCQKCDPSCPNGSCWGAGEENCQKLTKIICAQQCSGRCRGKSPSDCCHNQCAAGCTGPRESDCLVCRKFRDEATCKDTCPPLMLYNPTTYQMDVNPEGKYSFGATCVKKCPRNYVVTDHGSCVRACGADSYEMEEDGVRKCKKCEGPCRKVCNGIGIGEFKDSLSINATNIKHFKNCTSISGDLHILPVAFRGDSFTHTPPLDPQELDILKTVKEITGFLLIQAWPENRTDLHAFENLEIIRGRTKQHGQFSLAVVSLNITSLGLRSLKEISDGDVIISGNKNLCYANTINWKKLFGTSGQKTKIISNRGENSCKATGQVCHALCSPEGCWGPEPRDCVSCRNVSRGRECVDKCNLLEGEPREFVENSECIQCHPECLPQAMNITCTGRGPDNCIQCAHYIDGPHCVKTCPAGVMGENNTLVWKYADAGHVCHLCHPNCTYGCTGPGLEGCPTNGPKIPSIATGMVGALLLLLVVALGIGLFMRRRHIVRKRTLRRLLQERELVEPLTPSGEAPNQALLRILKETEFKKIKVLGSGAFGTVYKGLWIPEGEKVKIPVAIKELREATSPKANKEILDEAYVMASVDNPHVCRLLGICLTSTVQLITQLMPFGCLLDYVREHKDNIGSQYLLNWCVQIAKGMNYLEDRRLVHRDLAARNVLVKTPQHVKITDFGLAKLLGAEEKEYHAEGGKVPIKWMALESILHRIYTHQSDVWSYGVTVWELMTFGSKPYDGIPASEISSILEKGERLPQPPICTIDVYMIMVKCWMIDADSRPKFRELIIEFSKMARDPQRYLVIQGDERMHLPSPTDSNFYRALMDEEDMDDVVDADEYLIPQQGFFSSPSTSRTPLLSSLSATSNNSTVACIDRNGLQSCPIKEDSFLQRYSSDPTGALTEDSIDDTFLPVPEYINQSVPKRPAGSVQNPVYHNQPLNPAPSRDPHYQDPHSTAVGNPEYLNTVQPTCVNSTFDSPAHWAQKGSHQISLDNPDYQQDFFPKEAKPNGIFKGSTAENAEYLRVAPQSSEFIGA
Sequence of Fibroblast growth factor 10 (Homo sapiens) (O15520 whole entry, looked up): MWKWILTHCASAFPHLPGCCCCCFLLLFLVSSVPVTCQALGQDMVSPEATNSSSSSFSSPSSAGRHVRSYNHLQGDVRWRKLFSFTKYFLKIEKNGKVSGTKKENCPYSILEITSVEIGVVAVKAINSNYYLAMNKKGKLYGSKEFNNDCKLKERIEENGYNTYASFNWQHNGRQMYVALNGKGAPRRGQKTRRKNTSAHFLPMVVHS
Sequence of Follistatin-related protein 3 (Homo sapiens) (O95633 whole entry, looked up): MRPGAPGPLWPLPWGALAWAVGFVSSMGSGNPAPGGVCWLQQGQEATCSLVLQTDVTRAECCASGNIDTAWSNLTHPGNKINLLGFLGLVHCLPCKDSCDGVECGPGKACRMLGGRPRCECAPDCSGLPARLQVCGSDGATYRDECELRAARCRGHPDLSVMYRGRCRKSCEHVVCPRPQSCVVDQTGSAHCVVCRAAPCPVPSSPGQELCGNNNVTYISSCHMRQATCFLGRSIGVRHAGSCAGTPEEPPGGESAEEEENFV

| SMILES | composite z-score [1] | composite z-score [2] | composite z-score [3] | z-score [4] | composite z-score [5] | composite z-score [6] | composite z-score [7] | composite z-score [8] | composite z-score [9] | composite z-score [10] |
| --- | --- | --- | --- | --- | --- | --- | --- | --- | --- | --- |
| COCCOC(=O)N1C(=O)[C@@]2(c3cc(C#CC4=CCCCC4)ccc31)[C@H](c1ccccc1OCCO)N1[C@H](c3ccccc3)[C@H](c3ccccc3)OC(=O)[C@H]1[C@@H]2C(=O)Nc1nc2ccccc2s1 | 1.09 | -0.148 | -0.226 | -1.62 (inactive) | 1.08 | 0.69 | 0.416 | 0.981 | 0.506 | 0.936 |
| COCCOC(=O)N1C(=O)[C@@]2(c3cc(C#CC4(O)CCCCCC4)ccc31)[C@H](c1ccc(O)cc1)N1[C@H](c3ccccc3)[C@H](c3ccccc3)OC(=O)[C@H]1[C@@H]2C(=O)NC[C@H](O)c1ccccc1 | 0.355 | 0.655 | 0.692 | 0.355 (inactive) | 1.12 | 1.29 | 0.783 | 0.936 | 1.08 | -0.237 |
| CCOC(=O)c1ccc(NC(=O)O[C@H]2[C@H](OC(=O)Nc3ccc4c(c3)OCO4)[C@H](OC(=O)Nc3ccc4c(c3)OCO4)[C@@H](OC)O[C@@H]2CO)cc1 | 1.56 | 0.901 | 0.944 | 0.646 (inactive) | 1.33 | 1.33 | 0.517 | 1.39 | 1 | 0.673 |
| [N-]=[N+]=Nc1ccccc1[C@H]1OC(c2ccc(OCCCO)cc2)=N[C@@]1(CCS(=O)(=O)c1ccccc1)C(=O)NCCN1CCOCC1 | 1.35 | -0.135 | 0.775 | -0.0945 (inactive) | 1.41 | 1.21 | 0.131 | 1.19 | 0.248 | 0.903 |
| COCCOC(=O)N1C(=O)[C@@]2(c3cc(C#CC4=CCCCC4)ccc31)[C@H](C(N)=O)[C@H]1C(=O)O[C@H](c3ccccc3)[C@H](c3ccccc3)N1[C@@H]2c1ccccc1OCCO | 1.46 | 0.195 | 0.367 | -1.88 (inactive) | 1.24 | 1.32 | 0.32 | 0.733 | 0.707 | 0.455 |
| COC(=O)[C@H](Cc1ccccc1)N1CC(/C=C/C2CC2)=C[C@H]1[C@H](O)Cc1ccccc1 | 0.728 | -0.0559 | -0.165 | 20.9 (active) | 0.697 | 0.368 | 0.237 | 0.702 | 0.734 | 0.597 |
| O=C1O[C@H](c2ccccc2)[C@H](c2ccccc2)N2[C@H]1[C@@H](C(=O)N1CCN(c3ncccn3)CC1)[C@]1(C(=O)Nc3ccc(C#CC4(O)CCCCCC4)cc31)[C@H]2c1ccc(OCCO)cc1 | 1.82 | 0.695 | 0.731 | -0.604 (inactive) | 1.45 | 1.33 | 1.38 | 1.21 | 1.42 | 0.86 |
| CC(C)[Si](C#C[Si](C(C)C)(C(C)C)C(C)C)(O[C@H](C)c1cn([C@H](CO)Cc2ccccc2)nn1)C(C)C | 0.107 | -0.229 | -0.316 | -0.0126 (inactive) | 0.0848 | 0.229 | 0.0255 | -0.0447 | 0.377 | 0.201 |
| CC1CC/C=C\[C@H]2OC34C=CCN(C(C)C)C(=O)[C@H]3N(CCCCCCO)C(=O)[C@@H]4C2C(=O)O1 (stereo not given in full) | 0.733 | -0.242 | 0.417 | -0.935 (inactive) | -1.16 | -1.22 | -0.755 | -0.931 | -1.24 | 0.25 |
| CCCCCCc1nc(-c2cc(C)c(OC)c(C)c2)c(C)c2c1[Si](C(C)C)(C(C)C)OC2 | -0.17 | 0.101 | -0.178 | -1.9 (inactive) | -0.722 | -0.644 | 0.202 | -0.0761 | 0.0434 | 0.737 |
| CCCCCCCCCCC(O)C1C=CC2C(=O)N(C)C(=O)C2N1Nc1ccc([N+](=O)[O-])cc1[N+](=O)[O-] (stereo not given) | 0.781 | 0.899 | 0.905 | 1.62 (inactive) | 0.141 | 0.461 | -0.497 | 0.323 | -0.57 | 0.894 |
| O=C1NC(=O)C2C1C=CC(C(O)c1cccc3ccccc13)N2Nc1ccc(Cl)cc1Cl (stereo not given) | 0.477 | 0.911 | 1.16 | 1.02 (inactive) | 0.46 | 0.267 | -0.459 | 0.0589 | -1.03 | 1.01 |
| CC(C)(C)N1CC=CC23O[C@@H]4C=CCCOC(=O)C4[C@H]2C(=O)N(CCO)[C@@H]3C1=O (stereo not given in full) | -1.04 | -0.106 | -0.254 | 0.288 (inactive) | -0.385 | -0.649 | -0.306 | -0.959 | -0.492 | 0.0863 |
| COc1ccc(CCNC(=O)[C@@]2(Sc3ccc(C)cc3)CC(=O)N(C3Cc4ccccc4C3)[C@@H]2c2ccc(CO)cc2)cc1 | 0.672 | 0.167 | -0.0208 | -1.67 (inactive) | 1.78 | 1.27 | 0.494 | 1.51 | 2.06 | 1.23 |
| O=C(CS)NCCCCCCNC(=O)[C@H]1C[C@H]2C(=O)N[C@@H](Cc3ccccc3)C(=O)N2[C@H]1c1ccc(O)cc1 | 1.67 | -0.249 | -0.0488 | -0.239 (inactive) | 1.39 | 0.992 | 0.0478 | 0.333 | 0.75 | -0.95 |
| C=CCOC(=O)[C@H]1[C@@H]2C(=O)O[C@@H](c3ccccc3)[C@@H](c3ccccc3)N2[C@@H](c2ccc(OCCOC(=O)[C@H]3C[C@H]4C(=O)N[C@@H](CC(C)C)C(=O)N4[C@H]3c3cccc(OCCO)c3)cc2)[C@]12C(=O)Nc1ccc(I)cc12 | 1.36 | -0.122 | 0.18 | 0.642 (inactive) | 1.33 | 1.31 | 1.21 | 0.919 | 0.963 | 0.535 |
| COc1ccc(CCNC(=O)[C@@H]2c3ccccc3C(=O)N(Cc3cc(C(F)(F)F)cc(C(F)(F)F)c3)[C@H]2c2ccc(CO)cc2)cc1 | 1.1 | 0.0172 | 0.716 | -0.082 (inactive) | 0.0696 | -0.331 | -0.358 | -0.272 | -0.594 | -0.167 |
| COC(=O)[C@@]1(Cc2ccc(F)cc2)[C@H]2c3cc(C(=O)N(C)C)n(Cc4cc(F)cc5c4OCOC5)c3C[C@H]2CN1C(=O)c1ccccc1 | 0.743 | 1.25 | 1.25 | -1.26 (inactive) | 0.87 | 0.427 | 0.105 | 0.913 | -0.171 | 0.677 |
| C=C(COC)C(=O)CC[C@@H](OC(=O)c1cccnc1)c1ccc(OCCO)cc1 | 0.872 | 0.131 | 0.423 | -0.853 (inactive) | 1.55 | 0.328 | 0.338 | 0.847 | 0.922 | 1.26 |
| COC(=O)c1c2oc(c1C(=O)OC)C(=O)N(Cc1ccccc1)Cc1cn(nn1)C[C@H](Cc1ccccc1)NC(=O)N[C@H](CO)CC2 | 0.909 | -0.0239 | -0.342 | -2.12 (inactive) | 0.247 | 0.278 | 0.0933 | 0.111 | -0.0193 | 0.0809 |
| CC(C)OC(=O)C=C1C[C@@H](c2ccc(C(F)(F)F)cc2)O[C@@H](c2ccc(C(F)(F)F)cc2)O1 | 1.12 | 0.164 | 0.492 | -1.55 (inactive) | 0.158 | 0.485 | -0.765 | 0.0144 | -0.899 | -0.522 |
| COC(=O)c1ccc([C@H](NC(=O)c2ccco2)[C@]2(C)C[C@H]2C2CCCCC2)cc1 | -1.05 | 0.642 | 1.06 | 2.43 (inactive) | -0.32 | -1.22 | -0.808 | -1.03 | -1.09 | 0.447 |
| COC(=O)[C@@]1(Cc2ccccc2)[C@H]2c3cc(C(=O)N(C)C)n(CCN4CNCC4=O)c3C[C@H]2CN1C(=O)c1ccccc1 | 1.59 | 1.38 | 1.31 | 1.25 (inactive) | -0.243 | -0.604 | -1.71 | -0.618 | -1.59 | 0.433 |
| CC(C)C(=C=CC[C@H](O)c1cccc(OCCO)c1)C[C@H](O)c1cc(Cl)cc(Cl)c1O | 0.507 | -0.217 | 0.0419 | -0.747 (inactive) | 1.43 | 0.0728 | -0.388 | 0.544 | -0.0693 | 0.346 |
| C=CCOC(=O)[C@H]1[C@@H]2C(=O)O[C@@H](c3ccccc3)[C@@H](c3ccccc3)N2[C@@H](c2ccc(OCCOC(=O)[C@H]3C[C@H]4C(=O)N[C@@H](CCCCNC(C)=O)C(=O)N4[C@H]3c3ccc(O)cc3)cc2)[C@]12C(=O)Nc1ccccc12 | 0.611 | 0.258 | 0.493 | -1.18 (inactive) | 0.776 | 1.28 | 0.915 | 0.932 | 1.31 | 0.351 |
| O=C1NC(=O)C2C1C=CC(C(O)CCc1ccccc1)N2Nc1ccc(Cl)cc1Cl (stereo not given) | 0.187 | 1.39 | 1.29 | 1.5 (inactive) | 0.265 | 0.107 | -0.973 | 0.195 | -0.743 | 1.28 |
| C=C(/C(=C/C[C@@H](OC(C)=O)c1cccc(OCCO)c1)c1cc(C(=O)OC)ccc1OC)C(C)C | 0.628 | 0.153 | -0.0171 | -0.0584 (inactive) | 0.855 | -0.298 | -0.122 | 0.533 | -0.35 | 0.632 |
